Compounds with a hit are over-represented: about 3.5% of the library has one in this group of screens.
FBW7 activator – activators of human E3 ligase FBW7 | Q969H0 | AlphaScreen FBW7–phospho-cyclin E peptide binding, activator screen | normalized activity (activation), % at 26.1 µM | 650,000 tested, 0.13% active; in the data active = normalized activity above about 1.9%;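 also: purified mutant Fbw7 with reduced substrate affinity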
Target sequence (Q969H0 whole entry, looked up): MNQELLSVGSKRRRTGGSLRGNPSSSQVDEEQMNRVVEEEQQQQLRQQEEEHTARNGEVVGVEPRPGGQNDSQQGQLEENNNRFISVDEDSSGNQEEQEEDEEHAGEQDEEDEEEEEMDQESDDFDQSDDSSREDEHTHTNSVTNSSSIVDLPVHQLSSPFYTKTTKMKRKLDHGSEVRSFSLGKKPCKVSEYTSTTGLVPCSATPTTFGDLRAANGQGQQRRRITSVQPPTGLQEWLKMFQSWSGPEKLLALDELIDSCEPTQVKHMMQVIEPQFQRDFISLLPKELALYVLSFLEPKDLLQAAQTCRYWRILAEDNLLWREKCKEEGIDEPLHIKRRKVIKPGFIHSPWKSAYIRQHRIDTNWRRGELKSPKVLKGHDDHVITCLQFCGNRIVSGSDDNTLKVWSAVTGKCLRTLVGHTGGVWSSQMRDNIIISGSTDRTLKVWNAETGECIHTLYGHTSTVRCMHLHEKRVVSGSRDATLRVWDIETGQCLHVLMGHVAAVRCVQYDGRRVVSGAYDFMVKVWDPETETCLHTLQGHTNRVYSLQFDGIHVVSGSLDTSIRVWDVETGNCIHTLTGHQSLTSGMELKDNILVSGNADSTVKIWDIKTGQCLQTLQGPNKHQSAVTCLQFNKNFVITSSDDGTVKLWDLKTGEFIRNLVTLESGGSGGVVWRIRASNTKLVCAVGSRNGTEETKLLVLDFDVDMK
GPR151 ag – human GPR151 activation. Q8TDV0. 650,000 tested, 1% active. activation, % at 11.2 µM. AID 1508602. PathHunter beta-arrestin GPR151 cells, luminescence; in the data active = activation above about 4.9%;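 also: 0% = median of compound wells and 100% = cells with positive control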
MITF inh – human MITF inhibition, primary screen; 650,000 tested, 0.91% active; inhibition, % at 2.6 µM; O75030; AlphaScreen MITF homodimerization, bead proximity signal; in the data active = inhibition above about 50%;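 also: 0% = vehicle wells with protein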
TEAD-YAP block – TEAD-YAP interaction inhibition; HEK-TIYL cells, TEAD-Gal4/YAP UAS-luciferase luminescence; inhibition, % at 9.12 µM; 640,000 tested, 1.4% active; AID 1259422; in the data active = inhibition above about 32%;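 also: 0% = median of test compound wells and 100% = reference inhibitor wells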
Numbers without * were called inactive.

SMILES	FBW7 activator	GPR151 ag	MITF inh	TEAD-YAP block
COc1ccc(-c2[nH]c(-c3ccc4c(c3)OCO4)nc2-c2ccccc2)cc1	-0.2	0.5	-3.3	1.1
COc1ccc(N2C(=O)C3CCCN3C2c2cc(OC)ccc2OC)cc1 (configuration not stated)	0.8	0.2	18.3	9.4
O=C1C(=O)N(CCc2ccccc2)C(c2ccc3c(c2)OCO3)/C1=C(/O)c1ccccc1 (configuration not stated)	-0.1	-1.2	8.6	0.9
Cc1ccc(NC(=O)N(Cc2cc3cc4c(cc3[nH]c2=O)OCCO4)CC2CCCO2)cc1 (configuration not stated)	-0.1	0.9	8.3	54.7*
CC(C)Nc1c2ccccc2nc2ccccc12	0.3	0.9	-5.2	73.5*
COc1ccccc1NC(c1cccnc1)c1ccc2cccnc2c1O (configuration not stated)	-2.0	-0.5	76.3*	3.3
COc1ccc(C2Nc3ccc(C(=O)c4ccccc4)cc3NC3=C2C(=O)CCC3)cc1 (configuration not stated)	-0.1	0.2	4.5	39.0*
CNS(=O)(=O)c1cccc(C(=O)OCC(=O)c2cc(C)n(Cc3cccs3)c2C)c1	0.1	0.6	-6.9	58.4*
COc1ccc(C(=O)N2CCN(Cc3ccc(SC)cc3)CC2)cc1	-0.1	-1.7	36.6	42.8*
CCNC(=O)/C(C#N)=C/c1c(Oc2cccc(C)c2C)nc2c(C)cccn2c1=O	0.0	-0.2	2.8	35.3*
CC(Oc1cccc(Cl)c1)C(=O)Nc1ccc(F)c([N+](=O)[O-])c1 (configuration not stated)	0.0	0.1	9.3	34.3*
CCOc1ccc(NC(=O)c2cc(S(=O)(=O)NCc3ccccc3Cl)ccc2F)cc1	0.0	-0.6	-18.8	44.9*
COc1cc(C(=O)N=c2sc3c4ccccc4ccc3n2C)cc(OC)c1OC	0.3	-1.5	10.8	3.5
Cn1c(=O)oc2cc(S(=O)(=O)NC3CCN(Cc4ccccc4)CC3)ccc21	0.0	-1.1	13.3	-1.1
COc1cccc(C2CC(=O)N3C(=C2C#N)SCC3(O)c2ccc(F)cc2)c1 (configuration not stated)	-0.1	0.5	1.4	-11.2
COC(=O)C1=C(C)Nc2nnnn2C1c1cc(OC)c(OC)c(OC)c1 (configuration not stated)	0.0	0.6	6.3	50.9*
Cc1ccc(/C=N/NC(=O)CNc2cccc(C)c2)cc1	-0.1	1.8	4.7	38.5*
COc1ccc(-c2nccc(Nc3cc(OC)c(OC)c(OC)c3)n2)cc1	-0.2	1.7	-0.5	60.4*
Cc1cccc(Nc2nc(NCc3ccco3)c3ccccc3n2)c1	-0.1	-0.1	-0.7	60.0*
O=C(CCC(=O)N1N=C(c2ccc(Br)cc2)CC1c1ccccc1)Nc1ccc(Cl)cc1 (configuration not stated)	0.1	-0.1	-11.5	-10.2
O=C(Nc1nc2c(s1)CCCC2)c1ccccc1Cl	-0.2	-7.8	-6.3	44.9*
N=c1ncn(Cc2ccccc2)c2nc(SCCOc3ccccc3F)[nH]c12	0.1	0.6	4.9	-13.1
O=C(Nc1ccc(Br)cc1)C1CCN(S(=O)(=O)c2cccnc2)CC1	-0.2	0.8	2.4	6.9
CC(C)c1ccc(NC(=O)C2C3C=CC4(O3)C2C(=O)N(C2CCCCC2)C4C(=O)NC2CCCCC2)cc1 (configuration not stated)	0.1	-0.1	-0.6	-2.5
Cc1ccc(C(=O)COC(=O)c2ccccc2[N+](=O)[O-])cc1	0.7	-6.1	-10.6	90.3*
SMILES	FBW7 activator	GPR151 ag	MITF inh	TEAD-YAP block
O=C(O)CNS(=O)(=O)c1ccc2[nH]c(=O)oc2c1	0.1	-0.5	14.2	10.0
CSc1ccccc1-c1ccc(NCCN2CCOCC2)nc1	-0.5	-1.4	22.7	-25.6
COCCNc1oc(-c2ccccc2)nc1S(=O)(=O)c1ccc(Cl)cc1	-0.9	-1.4	3.7	-2.2
CCOC(=O)C1=C(c2ccccc2)N=c2s/c(=C\c3ccc(OC)c(Br)c3)c(=O)n2C1c1ccc2c(c1)OCO2 (configuration not stated)	0.0	-0.1	-8.8	-2.1
CCOC(=O)CSC1=C(C#N)C(c2ccccc2F)CC(=O)N1 (configuration not stated)	0.1	1.4	14.5	48.1*
COc1ccc(C)cc1N(CC(=O)N(C)Cc1ccccc1)S(C)(=O)=O	0.1	0.1	-0.6	-4.7
CCC1CCc2c(sc(NC(=O)C3C4C=CC(C4)C3C(=O)O)c2C(=O)OC)C1 (configuration not stated)	-0.2	-1.0	11.0	56.5*
OC(CNCC(O)c1ccccc1)c1ccccc1 (configuration not stated)	0.2	-1.5	16.9	7.9
CCCN1CCN(C(=O)c2cn(-c3ccc(OC)cc3)c(=O)c3ccccc23)CC1	-0.1	-0.7	0.4	-1.3
CCOC(=O)N1CCc2c(sc(N)c2C(=O)Nc2ccccc2OCC)C1	0.0	-1.7	-7.4	32.1*
CC(C)(C)c1nn2c(=S)[nH]nc2n(/N=C/c2ccc([N+](=O)[O-])cc2)c1=O	0.2	0.9	-5.5	1.3
O=C(NCCn1cc(SCC(=O)N2CCCCCC2)c2ccccc21)c1c(F)cccc1F	-0.6	2.7	7.2	34.2*
O=C(Nc1nnc(C(F)(F)F)s1)c1ccc([N+](=O)[O-])c(Cl)c1	0.0	-1.8	1.8	15.9
CCN(CC)CCCNc1nc2ccccc2c2nc(-c3ccncc3)nn12	0.1	-0.8	-6.7	79.8*
COc1cc(Nc2nc(Nc3ccc(C(F)(F)F)cc3)nc3c2ncn3Cc2ccc(C(F)(F)F)cc2)cc(OC)c1OC	0.1	1.0	-1.6	6.1
COC(=O)c1ccc([C@@H]2Nc3ccc(C(=O)O)cc3[C@@H]3C=CC[C@@H]32)cc1	-0.7	-0.3	72.8*	12.5
CCc1ccc(NC(=O)CSc2nc3ccccc3c3nc(C)nn23)cc1	0.0	0.1	9.7	62.3*
Cc1cnc(Nc2ccc(N3CCOCC3)cc2)nc1Nc1ccccc1C(N)=O	-0.2	0.0	-7.5	93.0*
CCCNC(=O)c1ccc(S(=O)(=O)c2ccc(OC)cc2)c([N+](=O)[O-])c1	0.0	0.0	-6.3	35.7*
CC1(C)CC(NC2CCN(c3cccc(NC(=O)CC4CCCC4)c3)CC2)CCO1 (configuration not stated)	-0.1	-0.2	16.0	-1.2
O=C(C1CCC1)N1CCOc2ccc(CN3CCN(c4ccccn4)CC3)cc2C1	-0.1	-1.5	-4.3	3.1
CC(C)(C)c1ccc(C(=O)Nc2ccc(O)cc2C(=O)O)cc1	-0.6	-0.7	18.2	33.7*
OC[C@@H]1CCCN1c1ccnc2c(-c3ccc(O)cc3)cnn12	-0.8	-0.5	-10.7	94.8*
COc1ccc(OC)c(Nc2ncnc3c2cnn3-c2cccc(C)c2)c1	0.0	0.3	-7.6	41.9*
O=C1NC(=S)S/C1=C\c1ccc(SCc2ccco2)o1	-1.5	-0.8	58.2*	18.1
SMILES	FBW7 activator	GPR151 ag	MITF inh	TEAD-YAP block
O=C(NCCOc1ccccc1)c1cccc(Nc2ccc(-n3ccnc3)cc2)n1	0.1	1.6	11.3	61.1*
CNC(=O)/C(C#N)=C/c1c(Oc2ccccc2C)nc2c(C)cccn2c1=O	0.0	1.1	5.7	46.6*
Cc1cc2c(N3CCN(c4cccc(Cl)c4)CC3)ncnc2s1	0.0	3.7	0.2	14.0
Cc1ccccc1NC(=O)C1C2C=CC(C3CC23)C1C(=O)O (configuration not stated)	0.1	-0.4	17.4	-7.0
CC1=NN(c2ccccc2)C(=O)/C1=C/c1cccn1-c1ccccc1	-1.3	-0.7	64.2*	-43.8
CCc1nnc2sc(-c3ccc(NC(=O)COc4ccc(OC)cc4)cc3)nn12	1.1	-0.7	10.5	6.9
Cc1cnc(Nc2ccccn2)nc1NCc1cccc(C(F)(F)F)c1	0.2	4.3	3.1	47.1*
